Measurements: PubChem BioAssay AID1566 (Sanford-Burnham Center for Chemical Genomics, 2009)
Hit rate of the full screen: of about 290,000 compounds, about 1,800 (0.62%) were called active. The sample as a whole holds a higher share of actives than the screen did. Values without a mark were called inactive. Rule as the data show it: active = inhibition above about 50%; inactive = the rest.

Test: NOD2 signaling inhibitors, cell-based, luminescence, uHTS, HEK293 (AID 1566)
Settings: HEK293 NOD2/NF-kB luciferase reporter, at 4 µM, active compounds read high

SMILES	inhibition
O=C(Nc1ccc(OC(=O)N2CCCC2)cc1)N1CCOCC1	12.5%
O=C(c1ccc(N2CCCCCC2)c([N+](=O)[O-])c1)N1CCC2(CC1)OCCO2	73.2% (active)
Cn1ncnc2c(=O)n(C)c(=O)nc1-2	45.4%
COc1cc2c(cc1OC)C(C(=O)N(C)C1CCCCC1)C1CCCCN1C2=O (centres undefined)	9.9%
O=C(Nc1ccc(OC(=O)N2CCCCC2)cc1)N1CCOCC1	62.5% (active)
Cc1c(C(=O)N2CCC3(CC2)OCCO3)oc2ccc(S(=O)(=O)N3CCOCC3)cc12	9.5%
CCCCNS(=O)(=O)c1ccc(OCC(=O)N2CCN(Cc3ccc4c(c3)OCO4)CC2)cc1	51.1% (active)
COc1ccc(-c2cc(=NCCCCCC(=O)O)c3cc(C)ccc3o2)cc1	-4.2%
CC1(c2ccc(Cl)cc2Cl)OCC(Cn2cncn2)O1 (centres undefined)	60.3% (active)
C[C@H]1[C@H](OC(=O)CCC(=O)NCc2ccc(C(=O)O)cc2)O[C@@H]2O[C@@]3(C)CC[C@H]4[C@H](C)CC[C@@H]1C24OO3	26.4%
CCn1c(O)c(C=Nc2ccc(N3CCOCC3)cc2)c(=O)n(CC)c1=S	22.7%
COc1ccc(CNCCc2ccc(Cl)cc2Cl)cc1	-27.6%
CCCC1COC(Cn2cncn2)(c2ccc(Cl)cc2Cl)O1 (centres undefined)	5.9%
FC(F)(F)c1cccc(C2NCc3ccccc3-n3cccc32)c1 (centres undefined)	9.8%
CCOc1cccc(=NC2CCCCC2)c2c(C)n(C)c(C)c12	27%
CC(C)c1oc(=O)cc2c1[C@@H](O)[C@H]1OC(=O)[C@@]3(C)CC[C@@H](O)[C@@]2(C)C13 (some centres undefined)	20%
O=C(COc1ccc2ccc(=O)oc2c1)N1C[C@H]2C[C@@H](C1)c1cccc(=O)n1C2	-2.7%
CCOc1ccc(N2C(=O)NC(=O)/C(=C/c3cnc(SC)nc3)C2=O)cc1	3%
CC12CC[C@H]3[C@@H](CCC4(O)C[C@H](O)CCC34/C=N/NC(=O)c3ccc(O)cc3)C1(O)CCC2C1=CC(=O)OC1 (some centres undefined)	9.1%
CCOc1ccc(-c2cc(C)[n+](CCO)c(-c3ccc(OCC)cc3)c2)cc1	0.3%
Nc1cc2nc3ccccc3nc2cc1N	-1.6%
O=C(c1ccc(N2CCCCC2)c([N+](=O)[O-])c1)N1CCC2(CC1)OCCO2	9.1%
C[C@H]1O[C@@H](OC2CC[C@]3(C=O)[C@H]4CC[C@]5(C)[C@@H](C6=CC(=O)OC6)CC[C@]5(O)[C@@H]4CC[C@]3(O)C2)CC2OC(C)(C)OC21 (some centres undefined)	73% (active)
CC(C)CNP(=S)(c1ccccc1)C(C)(C)C (centres undefined)	10.7%
CCOc1ccc(-n2c(-c3cccs3)nc3ccccc3c2=O)cc1	21.3%

SMILES	inhibition
COCCN1C(=O)NC(=O)/C(=C\c2ccc(Br)cc2)C1=O	0.7%
CC(=O)Nc1cc(C(=O)N2CCC3(CC2)OCCO3)ccc1S(=O)(=O)c1ccc(C)cc1	52.9% (active)
CC12CC[C@H]3[C@@H](CCC4(O)C[C@H](O)CCC34/C=N/NC(=O)c3ccccc3O)C1(O)CCC2C1=CC(=O)OC1 (some centres undefined)	17.2%
COc1cc(N2CCOCC2)ccc1/C=C1\C(=O)NC(=O)N(C2CCCCC2)C1=O	12%
CCOc1ccc(-c2cc(C)[n+](CCN3CCOCC3)c(-c3ccc(OCC)cc3)c2)cc1	21.6%
O=C(NCc1cccnc1)Nc1ccc([N+](=O)[O-])cc1	-1.2%
CCCCn1c(=O)c(C(=O)Nc2ccccc2N)c(O)c2ccccc21	2.4%
COc1ccc(C2=NS(=O)(=O)N(C)C(C(=O)N3CCC4(CC3)OCCO4)=C2)cc1OC	8.1%
CC(C)CCOP(N)(=O)Oc1ccccc1 (centres undefined)	-6.2%
O=C(Cn1nc(Cc2cccnc2)c2ccccc2c1=O)N1CCC2(CC1)OCCO2	20.3%
CC(C(=O)c1ccc(Cl)cc1Cl)n1cncn1 (centres undefined)	-37.6%
Cc1cccc(-n2c(O)c(C=NCCN3CCNCC3)c(=O)[nH]c2=S)c1	-4.3%
CC(=O)Nc1cc(C(=O)N2CCC3(CC2)OCCO3)ccc1S(=O)(=O)c1ccc(Cl)cc1	6.8%
Cc1oc(-c2cccs2)nc1CSCC(=O)N1CCC2(CC1)OCCO2	57.1% (active)
COc1ccc(-c2nc(CSCC(=O)N3CCC4(CC3)OCCO4)c(C)o2)cc1OC	-11.2%
COc1ccc(CNCCc2c(C)[nH]c3ccc(OC(F)(F)F)cc23)c(OC)c1	57.8% (active)
N=C1C(c2ccccc2)=C(O)CN1Cc1ccco1	8.2%
CC12CC[C@H]3[C@@H](CCC4(O)C[C@H](O)CCC34/C=N/NC(=O)c3ccccc3Cl)C1(O)CCC2C1=CC(=O)OC1 (some centres undefined)	25.4%
CCn1nc(-c2cccs2)nc2c(=O)n(C)c(=O)nc1-2	72.1% (active)
CCCNS(=O)(=O)c1ccc(OCC(=O)N2CCN(Cc3ccc4c(c3)OCO4)CC2)cc1	20.9%
C[n+]1c2ccccc2nc2ccc(NCCO)cc21	41.7%
NC(=S)c1cn(C2OC(CO)C(O)C2O)c2ncnc(N)c12 (centres undefined)	69.1% (active)
CCOC(=O)C1=CC(=C2C(=O)N(CC)C(=S)N(CC)C2=O)c2ccccc2O1	18.1%
Cc1ccc2cccc(OC(=O)N(C)c3ccccc3)c2n1	5.1%
